From PubChem BioAssay (NCI) come the findings set out here.

SMILES strings stand for the structures. The panel holds about 83,000 compounds, 20% with a hit somewhere; the sample as a whole holds those more often.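 96-well plates, one dose, 48 hours. Percent growth reported; active if below 10.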 Values without a mark were called inactive. Activity calls are given as the source filed them.

The test system of this assay is MDA-MB-468 breast. Kind of assay: NCI-60 one-dose screen, 48 h (100 = growth as untreated, 0 = no growth, -100 = all killed). As to conditions: 10 µM unless noted.

For `Cc1ccc2nc3ccccc3c(NCc3ccccc3)c2c1`, the growth was -11% (active).
The result for `O=C(CCCCCCNC(=O)c1csc(Br)n1)NO` reads 26.6%; that for `CCOc1ccc(C(C)=O)cc1NC(=O)c1cccc(-c2nnn(CC)n2)c1`, 17.5%.
Regarding `COc1ccc2c(c1)OC(N)=C(C#N)C2c1ccc(F)c(F)c1` (stereo unspecified), the growth was -24.4% (active).
Then `COc1ccc(C(=O)Nn2c(NCC(=O)N3c4ccccc4Sc4ccccc43)nnc2-c2ccc(O)cc2)cc1`, with 107%; and `C=CCn1cc(-c2nc3ccccc3s2)c2cc(-c3ccc4c5c(cccc35)C(=O)N(CCO)C4=O)ccc21`, with 96%.
